NADH enzymes – blocks coupling enzymes of NAD/NADH assays | IC50, µM (titrated, usually from 10 µM), without a hit: top-dose inhibition | coupled PK/LDH NADH assays, four targets | AID 774 | hit rate 0.02% among 65,000;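 active = single-dose screening hits from any of four coupled enzyme assays that gave an IC50 when retested across doses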;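 also: the DPM-DC format reads NADH fluorescence rather than 340 nm absorbance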
PMK inhibit – inhibitors of Streptococcus pneumoniae phosphomevalonate kinase; purified PMK, PK/LDH-coupled NADH absorbance 340 nm; inhibition, % at 10 µM; hit rate 0.49% among 65,000; AID 539;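 active = top-ranked compounds by inhibition in the single 10 µM screen, taking a fixed number of the strongest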;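 also: 0% = full reaction with DMSO carrier and 100% = background rate without enzyme reaction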
Autofluor 339 – intrinsic fluorescence of library compounds, ex339/em460 – biochemical, MLSMR library, data from DPM-DC assay, artefact control, profiling panel | fluorescence fold increase at 10 µM | compound autofluorescence, ex339/em460 nm, NADH buffer; active compounds read high; 1 = no-compound wells, NADH background | hit rate 5.5% among 65,000;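 active = at 10 µM, mean starting fluorescence two-fold or more over control wells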;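 also: signal is the first read of a kinetic run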
MK inhibit – S. pneumoniae mevalonate kinase inhibition | purified MK, PK/LDH-coupled NADH absorbance 340 nm | AID 555 | hit rate 0.48% among 65,000 | inhibition, % at 10 µM;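 active = ranked among the strongest by inhibition in the single 10 µM screen, a fixed top-ranked set picked for dose follow-up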
Abs 340nm – absorbance at 340 nm; AID 708; compound absorbance at 340 nm, fold over control; fold change at 10 µM; 65,000 tested, under 10 active;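 active = at 10 µM dose, initial 340 nm absorbance at least 2 fold that of control wells; inactive = change under 2 fold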;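 also: initial absorbance extrapolated from kinetic A340 decline of NADH oxidation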
DPM-DC inhibit – inhibitors of Streptococcus pneumoniae diphosphomevalonate decarboxylase | hit rate 0.49% among 65,000 | calls only at 10 µM | AID 556 | purified DPM-DC, PK/LDH coupled NADH fluorescence;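 active = the 320 compounds with the highest percent inhibition in the single-dose primary screen, excluding strongly autofluorescent ones, cut at about 32% in these data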;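 also: kinetic rate of NADH fluorescence loss reporting ADP formed by the decarboxylase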
* marks the source's active call; other numbers are inactive results; i = inactive; . = no result given; + = active, no number. An excerpt weighted towards active compounds, which were near 6.8% of everything screened.

SMILES	NADH enzymes	PMK inhibit	Autofluor 339	MK inhibit	Abs 340nm	DPM-DC inhibit
Cc1cc(C)c2cc(CN(CCO)C(c3nnnn3Cc3ccc(F)cc3)C(C)C)c(=O)[nH]c2c1 (centres undefined)	0%	0	1.3	0	1.1	i
COC(=O)c1cnn2c(C(F)(F)F)cc(-c3ccc(F)cc3)nc12	12%	9	3.3*	14	1.1	.
COc1cccc(CN2CCN(c3cccc(C(F)(F)F)c3)CC2)c1OC	1%	0	1.1	4	1	i
CCOC(=O)N1CCN(c2nc(-c3cccc(OC)c3)cc(C(F)(F)F)n2)CC1	4%	1	1.3	11	0.99	i
O=C1CCC(C(=O)N(Cc2ccco2)C2(C(=O)NC3CCCC3)CCCCC2)N1 (centres undefined)	5%	0	1.1	0	1	+
COc1ccc2[nH]c(C(=O)O)c(CCC(=O)O)c2c1	10%	5	2.5*	7	1.1	i
CCCC(=O)Nc1ccc2c(c1)C(=O)N(CCC(=O)O)C2=O	9%	8	3.8*	10	1.1	.
O=C(CSc1nnc2ccccn12)Nc1ccccc1C(=O)NC1CC1	17%	14	0.94	0	1	+
O=C(NC1CCCC1)c1ccc2nc(-c3ccco3)c(-c3ccco3)nc2c1	17%	19	2.9*	20	1	i
COc1cccc2cc(C(=O)N3CCN(c4ccccc4F)CC3)c(=O)oc12	10%	29*	1.2	0	1	i
CCOC(=O)C1CCN(CCC(=O)Nc2cccc(Cl)c2)CC1	4%	7	1.1	5	1	i
CCCc1cc(=O)oc2c(CN3CCCC3)c(O)ccc12	3%	0	2.3*	6	1.1	.
CCn1cc(C(=O)Nc2nncs2)c(=O)c2cc(F)c(N3CCN(C(=O)c4ccco4)CC3)cc21	15%	19	2.4*	5	1	i
CCOCCn1c(SCc2c(F)cccc2Cl)nc2c1c(=O)[nH]c(=O)n2C	1%	0	1.1	2	1	i
CNC(=O)c1cc(S(=O)(=O)N(C)C)ccc1Cl	3%	1	1.1	7	1	i
CCNc1nc(C)c2cc(Br)c(=O)n(CC)c2n1	6%	5	2.1*	7	1.2	.
CCOC(=O)CSCc1nc(-c2ccc(Cl)cc2)oc1C	1%	0	1.1	3	1	i
O=C(Nc1cccc(-c2nc3cccnc3s2)c1)c1ccco1	6%	17	1.2	0	1	i
CN(CC(=O)N1CCc2ccccc21)S(=O)(=O)c1ccc(Br)s1	5%	14	1.1	0	1	i
COC(=O)C1=C(C)N(c2ccc(Cl)c(Cl)c2)C(=O)C1	0%	0	1.1	0	1.1	i
CC1CCN(CCCn2c(=S)[nH]c3ccc(N4CCOCC4)cc3c2=O)CC1	13%	14	3.2*	0	1.1	i
CCOCC(=O)Nc1cc(-c2cn3cccnc3n2)ccc1C	7%	14	5.3*	0	1.1	.
CCOC(=O)N1CCC(Nc2nc3ccccc3n3nnnc23)CC1	7%	13	4*	0	1	.
Cc1ccc2cc(C(c3nnnn3CC3CCCO3)N3CCc4ccccc4C3)c(=O)[nH]c2c1 (centres undefined)	3%	8	1.3	5	1	i
Clc1ccccc1OCCn1ccnc1	3%	0	1.1	10	1.1	i
Cc1cc(C)n2cc(CSc3nc4cc(Cl)ccc4o3)nc2n1	1%	4	2.1*	0	1	i
Cc1cc(C)c2c(N)c(C(=O)N3CCCCCC3)sc2n1	7%	0	2.2*	0	1.1	i
Cc1ccc(-c2noc(CCCC(=O)Nc3cccnc3)n2)cc1	6%	7	0.99	8	0.99	i
CCC1CCCCN1c1nc2c(c(=O)n(C)c(=O)n2C)n1CCSc1nc2ccccc2o1 (centres undefined)	6%	6	1.1	12	1.1	i
CCc1nnc(NS(=O)(=O)c2ccc(N3C(=O)C4CC=C(Cl)CC4C3=O)cc2)s1 (centres undefined)	4%	6	1.1	7	1	i

High-throughput results as filed in PubChem BioAssay.
